Compound activity from PubChem.
HIF-2a block: HIF-2a reporter inhibitors, primary screen, luminescence, 786-0 RCC cells. inhibition, % at 18.8 µM. 786-0 RCC cells HIF-2a reporter, luciferase luminescence, overnight. hit rate 0.72% among 360,000;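 active = inhibition of the luminescence signal of 40% or more relative to plate controls, in a single-dose primary screen at 18.75 µM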
Shn3 3UTR inh: reduction of Shn3 3'UTR firefly luciferase signal, primary screen, Schnurri-3 inhibitor project, cell-based, Clone20 osteoblasts, set 2; Clone20 osteoblast Shn3 3'UTR firefly luciferase, 24 h; hit rate 0.52% among 360,000; inhibition, % at 12.5 µM;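 active = mean inhibition of at least 75% with every replicate also reaching 75%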;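 also: 0% = median of neutral control wells and 100% = pilot-screen positive control compound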
TRPM1 prom inh: inhibitors of MITF-dependent TRPM1 promoter reporter, primary screen, cell-based, SK-MEL-5, single point, luciferase | hit rate 0.83% among 330,000 | SK-MEL-5 TRPM1 promoter luciferase, 24 h | inhibition, % at 12.5 µM;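 active = mean inhibition across replicates of 60% or more, whatever share of single replicates reaches that level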
KKLEB tox: cytotoxicity in KKLEB CF airway cells, primary screen, cytotoxicity control for CF NF-kB inhibitor project, cell-based, uHTS, fluorescence assay plates. KKLEB CF airway cells viability, ATPlite luminescence, overnight; hits give low values; cells stimulated with P. aeruginosa culture filtrate. activity change (cytotoxicity), % at 5 µM. hit rate 0.36% among 360,000;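 active = corrected activity change at or below -50% at 5 µM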
Peg3 prom inh: Peg3 promoter-driven luciferase inhibitors, primary screen, cell-based, HeLa, luciferase luminescence | AID 588405, 2011 | hit rate 1.7% among 360,000 | HeLa PEG-Prom luciferase reporter, overnight | inhibition, % at 20 µM;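 active = inhibition of at least 50% at 20 µM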
CF NFkB inh: inhibitors of PAF-induced NF-kB signaling, primary screen, cell-based, GFP fluorescence, uHTS; KKLEB NF-kB-GFP reporter, GFP fluorescence overnight; hit rate 0.86% among 360,000; inhibition, % at 5 µM;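 active = at least 50% inhibition at 5 µM, scaled per plate between neutral and stimulator controls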;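 also: PAF is a Pseudomonas aeruginosa culture filtrate used as stimulus; plate controls were PAF-stimulated DMSO wells for no effect and unstimulated DMSO wells for full effect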
CF NFkB inh conf: inhibitors of PAF-induced NF-kB signaling, retest, confirmation, cell-based, GFP fluorescence, single concentration | shares compounds with CF NFkB inh | KKLEB CF airway cells, overnight | inhibition, % at 5 µM | hit rate 64% among 1,300 | AID 602472, 2012; in the data active = inhibition above about 40%;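 also: stimulus PAF is a Pseudomonas aeruginosa filtrate and not platelet activating factor; plate controls were DMSO wells with stimulus for no effect and unstimulated DMSO wells for full effect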
An asterisk follows results filed as active. Most compounds without a hit are left out; they make up all but 2.7% or so of the library.

How did O=C(CCC1COc2ccccc2O1)Nc1ccc(Cl)cn1 (centres undefined) do in these assays?
HIF-2a block: -159; Shn3 3UTR inh: -34; TRPM1 prom inh: -18; KKLEB tox: -14; Peg3 prom inh: 27; CF NFkB inh: 60*; CF NFkB inh conf: 48*

What do the screens show for `COc1ccc(N2CCN(C(=O)CN3C(=O)NC4(CCCCC4C)C3=O)CC2)cc1` (centres undefined)?
HIF-2a block: 3; Shn3 3UTR inh: -10; TRPM1 prom inh: 8; KKLEB tox: -8; Peg3 prom inh: 12; CF NFkB inh: 2

Results for COC(=O)c1sc(NC(=O)c2cc(-c3ccccc3)nc3ccccc23)c(C#N)c1C ?
HIF-2a block: -6; Shn3 3UTR inh: 79; TRPM1 prom inh: 46; KKLEB tox: -33; Peg3 prom inh: 35; CF NFkB inh: 34

Results for CC(C)c1nc(Cl)c(C#N)c2c1CCCC2 ?
HIF-2a block: 6; Shn3 3UTR inh: 12; TRPM1 prom inh: 0; KKLEB tox: -4; Peg3 prom inh: -44; CF NFkB inh: 55*; CF NFkB inh conf: 77*

What do the screens show for `COC(=O)c1c(NC(=O)Cc2ccccc2)sc2c1CCN(C(C)C)C2`?
HIF-2a block: -31; Shn3 3UTR inh: -3; KKLEB tox: 20; Peg3 prom inh: 0; CF NFkB inh: -18

How did COc1ccc2[nH]c3c(c2c1)CCN1C(=O)C(CC(=O)NCCN2CCOCC2)C[C@H](C(=O)N2CCCCC2)[C@@]31CCc1ccccc1 (some centres undefined) do in these assays?
HIF-2a block: 6; Shn3 3UTR inh: -11; TRPM1 prom inh: -1; KKLEB tox: 4; Peg3 prom inh: -13; CF NFkB inh: -18

How did Nc1ccc(C23CC4CC(CC(CO)(C4)C2)C3)cc1 do in these assays?
HIF-2a block: -2; Shn3 3UTR inh: -4; TRPM1 prom inh: -2; KKLEB tox: -3; Peg3 prom inh: -36; CF NFkB inh: -7

How did CN(Cc1nc(-c2ccc(Cl)cc2)no1)C(=O)CCN1C(=O)[C@H]2CC=CC[C@H]2C1=O do in these assays?
HIF-2a block: -6; Shn3 3UTR inh: 13; TRPM1 prom inh: 3; KKLEB tox: -22; Peg3 prom inh: -11; CF NFkB inh: 10

How did Cc1cccc(N2CCN(C(=O)c3ccc(Cl)c(NC4=NC5CS(=O)(=O)CC5S4)c3)CC2C)c1 (centres undefined) do in these assays?
HIF-2a block: 2; Shn3 3UTR inh: 25; TRPM1 prom inh: -6; KKLEB tox: 4; Peg3 prom inh: 23; CF NFkB inh: -8

How did CS(=O)(=O)Nc1cccc(-c2cc(NC=O)c3ncc(-c4ccc(F)cc4)n3c2)c1 do in these assays?
HIF-2a block: -25; Shn3 3UTR inh: 48; KKLEB tox: -28; Peg3 prom inh: 41; CF NFkB inh: 52*; CF NFkB inh conf: 53*

Results for CCCN(CCC)c1ncnc2nc[nH]c12 ?
HIF-2a block: 28; Shn3 3UTR inh: 7; KKLEB tox: 0; Peg3 prom inh: 6; CF NFkB inh: 66*; CF NFkB inh conf: 79*

What do the screens show for `Cc1ccc(/C(=C\CN2CCCC2)c2ccccn2)cc1`?
HIF-2a block: 19; Shn3 3UTR inh: -2; TRPM1 prom inh: 0; KKLEB tox: 33; Peg3 prom inh: -28; CF NFkB inh: 51*; CF NFkB inh conf: 15

How did CCOc1cc(/C=N\NC(=O)c2ccc(NC(=O)CC)cc2)ccc1OC(=O)c1ccccc1 do in these assays?
HIF-2a block: -1; Shn3 3UTR inh: 95*; TRPM1 prom inh: 51; KKLEB tox: -34; Peg3 prom inh: 71*; CF NFkB inh: 51*; CF NFkB inh conf: 9

Results for Cc1ccc(CNc2ncnc(N)c2[N+](=O)[O-])cc1 ?
HIF-2a block: -29; Shn3 3UTR inh: -4; TRPM1 prom inh: -25; KKLEB tox: -10; Peg3 prom inh: -77; CF NFkB inh: 63*; CF NFkB inh conf: 66*

What do the screens show for `CC(C)(C)OC(=O)N1CCC(NC(=O)c2nc[nH]c2C(=O)NCc2ccccc2)CC1`?
HIF-2a block: -12; Shn3 3UTR inh: 5; TRPM1 prom inh: 11; KKLEB tox: -2; Peg3 prom inh: -6; CF NFkB inh: -16

How did CC1CCN(C(=O)CN(Cc2ccc(F)cc2)S(C)(=O)=O)CC1 do in these assays?
HIF-2a block: 14; Shn3 3UTR inh: 15; TRPM1 prom inh: -4; KKLEB tox: 5; Peg3 prom inh: 6; CF NFkB inh: -16

How did CC1(C)O[C@@H]2C[C@H]3[C@@H]4C[C@H](F)C5=CC(=O)C=C[C@]5(C)[C@H]4[C@@H](O)C[C@]3(C)[C@]2(C(=O)CO)O1 do in these assays?
HIF-2a block: 25; Shn3 3UTR inh: 20; TRPM1 prom inh: -5; KKLEB tox: 17; Peg3 prom inh: 4; CF NFkB inh: 68*; CF NFkB inh conf: 19

What do the screens show for `CC(=O)Nc1ccc(S(=O)(=O)N2c3ccccc3C(C)=CC2(C)C)cc1`?
HIF-2a block: 34; Shn3 3UTR inh: -16; TRPM1 prom inh: 35; KKLEB tox: -17; Peg3 prom inh: 22; CF NFkB inh: 54*; CF NFkB inh conf: 65*

Results for Cc1c(Cl)cccc1NC(=O)COC(=O)c1c2c(nc3ccccc13)CCN(Cc1ccccc1)C2 ?
HIF-2a block: 17; Shn3 3UTR inh: 22; TRPM1 prom inh: 0; KKLEB tox: -22; Peg3 prom inh: 60*; CF NFkB inh: 62*; CF NFkB inh conf: 76*

Results for C[C@@H](C(=O)N1CCN(Cc2ccc3c(c2)OCO3)CC1)n1nnc2ccccc2c1=O ?
HIF-2a block: 10; Shn3 3UTR inh: 4; TRPM1 prom inh: 9; KKLEB tox: 16; Peg3 prom inh: 6; CF NFkB inh: -39

How did C=CCn1cnc2c(c1=O)c1nc3ccccc3nc1n2/N=C/c1cc(OC)c(OC)c(OC)c1 do in these assays?
HIF-2a block: -57; Shn3 3UTR inh: 66; TRPM1 prom inh: 9; KKLEB tox: 11; Peg3 prom inh: 1; CF NFkB inh: 51*; CF NFkB inh conf: 117*

How did CCNC(=O)C1(C)CCCN(Cc2ccc(-c3ccccc3)o2)C1 (centres undefined) do in these assays?
HIF-2a block: -30; Shn3 3UTR inh: 10; KKLEB tox: -3; Peg3 prom inh: -10; CF NFkB inh: 58*; CF NFkB inh conf: 63*

How did Cc1ccc(NC(=O)C2CCCN(S(=O)(=O)c3ccc(-n4cnnn4)cc3)C2)cc1 (centres undefined) do in these assays?
HIF-2a block: 11; Shn3 3UTR inh: 3; TRPM1 prom inh: 12; KKLEB tox: -5; Peg3 prom inh: 5; CF NFkB inh: 9

What do the screens show for `c1ccc(-c2csc3ncnc(NCCN4CCOCC4)c23)cc1`?
HIF-2a block: 18; Shn3 3UTR inh: 60; TRPM1 prom inh: 12; KKLEB tox: -13; Peg3 prom inh: 21; CF NFkB inh: 33
